Measurements: PubChem BioAssay AID624252 (National Center for Advancing Translational Sciences (NCATS), 2012)
This is one part of the list. Records with an inconclusive call do not appear. The source made the active and inactive calls. The call rests on the fitted dose curve; in most records, active means well fitted cell-killing curve with a large enough effect; inconclusive means small, poorly fitted or top-dose-only effect; inactive means flat fitted curve, though single readings scatter.

Assay: qHTS screen for small molecules that inhibit ELG1-dependent DNA repair: Hit Confirmation with Unstimulated Viability Assay;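 further: compound exposure lasted 16 hours before reading; nearly all actives have a fitted effect of over 55% in size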
Settings: cell viability counter-screen, luminescence
Text: Cancer cells divide rapidly compared to normal cells in the body. During cell division, cancer cells need to duplicate their genome by DNA replication. The failure of genome duplication leads to cancer cells' death. Therefore, inhibitors of DNA replication could specifically kill cancer cells. Based on this concept, many chemotherapeutic agents were developed and have been used to treat cancer patients. However, there are a limited number of agents available in the clinical setting, and some of those that do exist have low efficacy and severe side effects. Therefore, if we can find the compounds that effectively block DNA replication either by directly damaging DNA or by inhibiting other cellular mechanisms, the options for cancer treatment will be broadened. With this in mind, we developed a quantitative high-throughput ELG1-luciferase reporter gene assay. Small molecules that specifically block ELG1 function in response to DNA damage can be identified by monitoring the suppression of luciferase activity. Since ELG1 defines a pathway for repairing DNA damage, agents blocking ELG1 function can be used to sensitize cancer cells to chemotherapeutic agents whose mechanism of action involves the induction of DNA damage.
NIH Molecular Libraries Probe Production Network [MLPCN]
NIH Chemical Genomics Center [NCGC]
Assay Provider: Kyungjae Myung, NHGRI, NIH
For genotoxicity screening, 2,000 cells in 4 uL/well were dispensed into white, solid-bottom 1536-well plates using a solenoid-based dispenser. 23 nL compound or DMSO vehicle were added by a pin tool, the plates were incubated 16 hr at 37 °C and 5% CO2. 5 ul ONE-Glo (Promega) was then added to each plate and following a 30 min incubation at room temperature, luciferase activity was quantified on a ViewLux CCD-based plate reader.
Potency means the concentration at half of the fitted maximal effect.

Compound | Potency
CC(=O)[O][Sn]([c]1ccccc1)([c]1ccccc1)[c]1ccccc1 | 1410 nM (active)
C[C@@]12CC[C@H]3[C@@H](CC[C@]4(O)C[C@H](O)CC[C@@]34C=O)[C@]1(O)CC[C@@H]2C1=CC(=O)OC1 | 425 nM (active)
COC1CC(OC2CC[C@@]3(C=O)C4CC[C@]5(C)C(C6=CC(=O)OC6)CC[C@@]5(O)C4CC[C@]3(O)C2)OC(C)C1O (stereo partly drawn) | 199 nM (active)
